# Assay results published in article PMC7862700, “An all-to-all approach to the identification of sequence-specific readers for epigenetic DNA modifications on cytosine”.
# Legend:
# Experiment in all cases: DAPPL (digital affinity profiling via proximity ligation, sequencing); 10 mM Tris-HCl pH 7.5, 50 mM NaCl, 1 mM DTT, 4% glycerol, room temperature, 30 min; GST-TFs on glutathione beads, 16-mer random dsDNA library, 0.1% formaldehyde crosslink after washing; high values mean tight binding
# [1] = molecular target: T1, ELK1 (Homo sapiens, UniProt P19419 1-428); conditions: protein: recombinant; tags: N-terminal GST; dsDNA, one strand shown
# T1 sequence: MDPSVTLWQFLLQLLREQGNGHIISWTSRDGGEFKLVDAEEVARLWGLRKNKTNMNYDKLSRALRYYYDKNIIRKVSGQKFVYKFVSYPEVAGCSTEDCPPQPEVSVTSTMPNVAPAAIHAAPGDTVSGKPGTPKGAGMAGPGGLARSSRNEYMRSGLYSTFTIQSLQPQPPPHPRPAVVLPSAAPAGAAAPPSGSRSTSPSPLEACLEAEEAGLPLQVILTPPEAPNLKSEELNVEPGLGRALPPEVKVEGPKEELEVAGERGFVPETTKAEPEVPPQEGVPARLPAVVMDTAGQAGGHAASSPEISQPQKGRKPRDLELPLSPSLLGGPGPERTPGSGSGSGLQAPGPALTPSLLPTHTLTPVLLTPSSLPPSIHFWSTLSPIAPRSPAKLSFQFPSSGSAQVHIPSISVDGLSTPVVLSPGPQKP
# Procedure, shortened: (§1)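 Binding signal is each hexamer's read frequency for a factor divided by its frequency in the tag-only sample. The factors were GST-fused human transcription factors from yeast, captured on glutathione beads, DNA-barcoded and pooled with that sample. Pools were incubated with 200 nmole of a random double-stranded 16-mer DNA library in Tris/NaCl/DTT/glycerol buffer at room temperature for 30 min, then washed, crosslinked with 0.1% formaldehyde, proximity-ligated with BsaI/T4 ligase (1 h, 37 °C), PCR-amplified and sequenced on an Illumina NextSeq500.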
# [2] = molecular target: T2, GABPA (Homo sapiens, UniProt Q06546 1-454); conditions: protein: recombinant; tags: N-terminal GST; dsDNA, one strand shown
# T2 sequence: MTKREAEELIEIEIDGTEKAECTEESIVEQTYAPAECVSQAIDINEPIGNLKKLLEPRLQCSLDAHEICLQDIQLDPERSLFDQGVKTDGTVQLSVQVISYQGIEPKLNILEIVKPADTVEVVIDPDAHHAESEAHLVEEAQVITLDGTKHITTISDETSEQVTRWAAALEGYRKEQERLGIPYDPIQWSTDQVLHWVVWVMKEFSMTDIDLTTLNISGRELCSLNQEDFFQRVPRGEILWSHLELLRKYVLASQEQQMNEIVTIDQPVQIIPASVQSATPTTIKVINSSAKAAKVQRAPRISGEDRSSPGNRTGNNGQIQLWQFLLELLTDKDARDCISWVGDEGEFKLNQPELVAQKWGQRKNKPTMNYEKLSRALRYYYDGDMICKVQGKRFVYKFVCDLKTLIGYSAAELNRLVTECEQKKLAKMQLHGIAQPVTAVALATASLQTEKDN
# Procedure, shortened: as §1
# [3] = molecular target: ELF1 (Homo sapiens, UniProt P32519 1-619); conditions: protein: recombinant; tags: N-terminal GST; dsDNA, one strand shown
# Procedure, shortened: as §1
# [4] = molecular target: T3, EHF (Homo sapiens, UniProt Q9NZC4 1-300); conditions: protein: recombinant; tags: N-terminal GST; dsDNA, one strand shown
# T3 sequence: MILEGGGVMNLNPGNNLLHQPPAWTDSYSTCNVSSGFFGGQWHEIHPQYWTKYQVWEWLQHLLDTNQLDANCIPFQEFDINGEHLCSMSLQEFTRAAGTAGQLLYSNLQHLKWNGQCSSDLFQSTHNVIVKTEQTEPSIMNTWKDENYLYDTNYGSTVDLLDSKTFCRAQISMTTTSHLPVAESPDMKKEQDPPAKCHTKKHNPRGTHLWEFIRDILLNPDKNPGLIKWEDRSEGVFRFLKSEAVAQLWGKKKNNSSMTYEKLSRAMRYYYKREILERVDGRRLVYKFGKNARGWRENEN
# Procedure, shortened: as §1
# [5] = molecular target: SPI1 (Homo sapiens, UniProt P17947 1-270); conditions: protein: recombinant; tags: N-terminal GST; dsDNA, one strand shown
# Procedure, shortened: as §1
# [6] = molecular target: SPIB (Homo sapiens, UniProt Q01892 1-262); conditions: protein: recombinant; tags: N-terminal GST; dsDNA, one strand shown
# Procedure, shortened: as §1
# [7] = molecular target: T4, ELK3 (Homo sapiens, UniProt P41970 1-407); conditions: protein: recombinant; tags: N-terminal GST; dsDNA, one strand shown
# T4 sequence: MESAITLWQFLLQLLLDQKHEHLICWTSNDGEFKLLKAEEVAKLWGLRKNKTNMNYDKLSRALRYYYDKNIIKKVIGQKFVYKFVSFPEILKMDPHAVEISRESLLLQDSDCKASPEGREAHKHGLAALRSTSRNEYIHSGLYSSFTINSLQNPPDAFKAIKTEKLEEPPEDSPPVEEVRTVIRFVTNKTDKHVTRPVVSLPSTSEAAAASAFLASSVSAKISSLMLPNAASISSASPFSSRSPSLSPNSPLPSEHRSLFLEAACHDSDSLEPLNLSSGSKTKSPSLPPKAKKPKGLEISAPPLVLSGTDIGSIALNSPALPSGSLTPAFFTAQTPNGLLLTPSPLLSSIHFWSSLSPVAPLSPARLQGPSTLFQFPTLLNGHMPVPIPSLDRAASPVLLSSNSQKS
# Procedure, shortened: as §1
# [8] = molecular target: HSF1 (Homo sapiens, UniProt Q00613 1-529); conditions: protein: recombinant; tags: N-terminal GST; chain copies: 3; dsDNA, one strand shown
# Procedure, shortened: as §1
# [9] = molecular target: T5, SPIC (Homo sapiens, UniProt Q8N5J4 1-248); conditions: protein: recombinant; tags: N-terminal GST; dsDNA, one strand shown
# T5 sequence: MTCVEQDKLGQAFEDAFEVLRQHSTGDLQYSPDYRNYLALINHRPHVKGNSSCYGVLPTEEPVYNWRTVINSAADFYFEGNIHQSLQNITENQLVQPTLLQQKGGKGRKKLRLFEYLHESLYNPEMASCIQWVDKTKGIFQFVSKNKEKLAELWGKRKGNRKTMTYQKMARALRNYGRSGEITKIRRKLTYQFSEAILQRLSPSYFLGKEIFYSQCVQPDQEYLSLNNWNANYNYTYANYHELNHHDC
# Procedure, shortened: as §1
# [10] = molecular target: ELF4 (Homo sapiens, UniProt Q99607 1-663); conditions: protein: recombinant; tags: N-terminal GST; dsDNA, one strand shown
# Procedure, shortened: as §1
# [11] = molecular target: T6, ELK4 (Homo sapiens, UniProt P28324-2 1-405); conditions: protein: recombinant; tags: N-terminal GST; dsDNA, one strand shown
# T6 sequence: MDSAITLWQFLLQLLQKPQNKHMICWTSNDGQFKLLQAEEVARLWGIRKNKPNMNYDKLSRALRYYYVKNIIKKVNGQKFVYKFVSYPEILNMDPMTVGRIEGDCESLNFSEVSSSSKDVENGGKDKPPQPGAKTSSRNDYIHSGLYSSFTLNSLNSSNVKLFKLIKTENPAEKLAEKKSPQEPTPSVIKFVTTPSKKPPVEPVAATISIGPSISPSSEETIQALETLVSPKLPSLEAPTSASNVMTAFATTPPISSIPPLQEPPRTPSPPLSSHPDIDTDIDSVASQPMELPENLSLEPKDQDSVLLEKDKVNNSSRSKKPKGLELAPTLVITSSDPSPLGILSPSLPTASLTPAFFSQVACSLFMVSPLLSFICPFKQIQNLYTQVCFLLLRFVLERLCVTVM
# Procedure, shortened: as §1
# [12] = molecular target: T7, ETV2 (Homo sapiens, UniProt O00321 1-342); conditions: protein: recombinant; tags: N-terminal GST; dsDNA, one strand shown
# T7 sequence: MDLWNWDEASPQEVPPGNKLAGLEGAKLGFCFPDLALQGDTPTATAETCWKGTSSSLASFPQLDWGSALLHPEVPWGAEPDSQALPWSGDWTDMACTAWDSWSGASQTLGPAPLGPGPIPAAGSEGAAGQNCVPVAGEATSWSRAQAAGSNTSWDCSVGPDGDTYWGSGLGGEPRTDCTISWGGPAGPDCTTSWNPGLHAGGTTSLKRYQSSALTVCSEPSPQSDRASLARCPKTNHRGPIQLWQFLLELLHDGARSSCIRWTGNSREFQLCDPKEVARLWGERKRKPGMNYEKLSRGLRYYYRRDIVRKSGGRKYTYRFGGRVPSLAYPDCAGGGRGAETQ
# Procedure, shortened: as §1
# [13] = molecular target: CRX (Homo sapiens, UniProt O43186 1-299); conditions: protein: recombinant; tags: N-terminal GST; dsDNA, one strand shown
# Procedure, shortened: as §1
# [14] = molecular target: ETV1 (Homo sapiens, UniProt P50549 1-477); conditions: protein: recombinant; tags: N-terminal GST; dsDNA, one strand shown
# Procedure, shortened: as §1
# [15] = molecular target: T8, ETV3L (Homo sapiens, UniProt Q6ZN32 1-361); conditions: protein: recombinant; tags: N-terminal GST; dsDNA, one strand shown
# T8 sequence: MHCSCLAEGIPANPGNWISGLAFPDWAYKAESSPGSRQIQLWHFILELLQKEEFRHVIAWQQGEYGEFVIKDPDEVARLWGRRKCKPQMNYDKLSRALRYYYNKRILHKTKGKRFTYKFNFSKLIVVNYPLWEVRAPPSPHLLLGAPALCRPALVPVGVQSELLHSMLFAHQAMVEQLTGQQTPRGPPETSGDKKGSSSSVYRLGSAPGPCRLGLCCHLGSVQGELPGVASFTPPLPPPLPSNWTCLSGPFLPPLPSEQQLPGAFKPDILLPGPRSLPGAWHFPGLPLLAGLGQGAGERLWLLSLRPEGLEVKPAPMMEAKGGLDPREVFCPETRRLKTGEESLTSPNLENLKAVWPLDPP
# Procedure, shortened: as §1
# [16] = molecular target: T9, ETS2 (Homo sapiens, UniProt P15036 1-469); conditions: protein: recombinant; tags: N-terminal GST; dsDNA, one strand shown
# T9 sequence: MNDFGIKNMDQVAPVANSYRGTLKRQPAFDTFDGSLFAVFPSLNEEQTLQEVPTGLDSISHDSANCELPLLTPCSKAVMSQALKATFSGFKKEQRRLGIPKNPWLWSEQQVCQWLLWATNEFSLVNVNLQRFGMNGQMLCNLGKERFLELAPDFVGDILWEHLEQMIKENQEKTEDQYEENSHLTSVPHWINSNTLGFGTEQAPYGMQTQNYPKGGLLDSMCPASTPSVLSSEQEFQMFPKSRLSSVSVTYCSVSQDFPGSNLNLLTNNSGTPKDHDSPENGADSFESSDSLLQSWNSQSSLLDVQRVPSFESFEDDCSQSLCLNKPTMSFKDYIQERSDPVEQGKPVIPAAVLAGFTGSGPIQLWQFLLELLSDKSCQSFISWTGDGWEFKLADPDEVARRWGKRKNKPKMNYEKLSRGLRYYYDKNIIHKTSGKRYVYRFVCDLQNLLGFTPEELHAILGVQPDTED
# Procedure, shortened: as §1
# [17] = molecular target: T10, ETV7 (Homo sapiens, UniProt Q9Y603 1-341); conditions: protein: recombinant; tags: N-terminal GST; dsDNA, one strand shown
# T10 sequence: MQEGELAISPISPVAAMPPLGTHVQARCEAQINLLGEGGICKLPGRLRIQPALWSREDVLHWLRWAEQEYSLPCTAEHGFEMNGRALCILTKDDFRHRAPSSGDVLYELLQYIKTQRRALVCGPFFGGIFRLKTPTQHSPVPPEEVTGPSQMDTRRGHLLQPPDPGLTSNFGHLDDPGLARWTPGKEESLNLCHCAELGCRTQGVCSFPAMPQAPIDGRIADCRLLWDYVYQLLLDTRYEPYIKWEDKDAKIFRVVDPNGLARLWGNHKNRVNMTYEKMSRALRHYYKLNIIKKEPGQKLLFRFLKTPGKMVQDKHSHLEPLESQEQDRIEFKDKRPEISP
# Procedure, shortened: as §1
# [18] = molecular target: T11, ELF5 (Homo sapiens, UniProt Q9UKW6-2 1-255); conditions: protein: recombinant; tags: N-terminal GST; dsDNA, one strand shown
# T11 sequence: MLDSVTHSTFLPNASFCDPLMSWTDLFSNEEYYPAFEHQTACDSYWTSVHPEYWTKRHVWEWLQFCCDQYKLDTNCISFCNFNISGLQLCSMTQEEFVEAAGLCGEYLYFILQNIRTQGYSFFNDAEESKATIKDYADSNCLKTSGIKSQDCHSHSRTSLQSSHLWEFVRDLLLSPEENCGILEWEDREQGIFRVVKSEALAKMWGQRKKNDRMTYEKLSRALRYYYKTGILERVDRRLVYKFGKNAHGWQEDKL
# Procedure, shortened: as §1
# [19] = molecular target: T12, ETV3 (Homo sapiens, UniProt P41162-2 1-143); conditions: protein: recombinant; tags: N-terminal GST; dsDNA, one strand shown
# T12 sequence: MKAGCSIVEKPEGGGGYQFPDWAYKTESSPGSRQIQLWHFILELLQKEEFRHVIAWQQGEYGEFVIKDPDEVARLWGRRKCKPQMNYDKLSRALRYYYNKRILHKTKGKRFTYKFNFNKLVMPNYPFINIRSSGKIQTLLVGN
# Procedure, shortened: as §1
# Sequence of ELF1 (P32519 whole entry): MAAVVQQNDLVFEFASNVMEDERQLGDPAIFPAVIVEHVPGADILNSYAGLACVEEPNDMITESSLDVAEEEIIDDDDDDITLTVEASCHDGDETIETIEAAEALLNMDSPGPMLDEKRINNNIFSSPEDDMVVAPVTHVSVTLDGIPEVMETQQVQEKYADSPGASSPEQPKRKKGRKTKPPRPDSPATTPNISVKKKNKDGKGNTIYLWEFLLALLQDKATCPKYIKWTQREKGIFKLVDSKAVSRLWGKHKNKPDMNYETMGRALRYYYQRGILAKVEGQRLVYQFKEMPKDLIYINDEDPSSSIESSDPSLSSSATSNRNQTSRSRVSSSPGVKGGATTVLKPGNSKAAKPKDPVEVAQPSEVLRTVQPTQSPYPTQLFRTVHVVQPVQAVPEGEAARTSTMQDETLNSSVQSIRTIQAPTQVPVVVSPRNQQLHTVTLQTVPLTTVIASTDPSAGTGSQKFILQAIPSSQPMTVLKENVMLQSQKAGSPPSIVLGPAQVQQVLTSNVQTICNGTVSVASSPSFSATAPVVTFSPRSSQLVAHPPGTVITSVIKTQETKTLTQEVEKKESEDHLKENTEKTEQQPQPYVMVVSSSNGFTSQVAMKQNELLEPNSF
# Sequence of ETV1 (P50549 whole entry): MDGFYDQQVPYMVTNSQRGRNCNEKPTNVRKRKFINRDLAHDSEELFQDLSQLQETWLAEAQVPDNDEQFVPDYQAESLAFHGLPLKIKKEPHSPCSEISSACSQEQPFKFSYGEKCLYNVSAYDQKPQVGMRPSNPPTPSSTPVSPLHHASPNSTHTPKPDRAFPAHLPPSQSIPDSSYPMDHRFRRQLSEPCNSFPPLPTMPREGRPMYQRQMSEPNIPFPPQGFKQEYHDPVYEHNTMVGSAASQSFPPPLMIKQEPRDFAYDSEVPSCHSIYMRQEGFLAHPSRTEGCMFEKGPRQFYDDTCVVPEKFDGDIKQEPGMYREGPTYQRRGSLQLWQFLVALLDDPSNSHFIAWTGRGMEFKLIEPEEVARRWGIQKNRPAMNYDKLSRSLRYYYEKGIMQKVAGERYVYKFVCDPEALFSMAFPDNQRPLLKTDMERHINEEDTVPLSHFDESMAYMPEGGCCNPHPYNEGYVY
# Sequence of SPIB (Q01892 whole entry): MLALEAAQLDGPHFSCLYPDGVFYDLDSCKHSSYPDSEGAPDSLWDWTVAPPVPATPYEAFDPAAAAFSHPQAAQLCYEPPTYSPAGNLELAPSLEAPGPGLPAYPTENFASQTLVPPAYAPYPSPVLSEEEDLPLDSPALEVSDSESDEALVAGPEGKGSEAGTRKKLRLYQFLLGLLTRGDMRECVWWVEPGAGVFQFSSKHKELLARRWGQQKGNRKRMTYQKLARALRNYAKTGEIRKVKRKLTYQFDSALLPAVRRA
# Sequence of HSF1 (Q00613 whole entry): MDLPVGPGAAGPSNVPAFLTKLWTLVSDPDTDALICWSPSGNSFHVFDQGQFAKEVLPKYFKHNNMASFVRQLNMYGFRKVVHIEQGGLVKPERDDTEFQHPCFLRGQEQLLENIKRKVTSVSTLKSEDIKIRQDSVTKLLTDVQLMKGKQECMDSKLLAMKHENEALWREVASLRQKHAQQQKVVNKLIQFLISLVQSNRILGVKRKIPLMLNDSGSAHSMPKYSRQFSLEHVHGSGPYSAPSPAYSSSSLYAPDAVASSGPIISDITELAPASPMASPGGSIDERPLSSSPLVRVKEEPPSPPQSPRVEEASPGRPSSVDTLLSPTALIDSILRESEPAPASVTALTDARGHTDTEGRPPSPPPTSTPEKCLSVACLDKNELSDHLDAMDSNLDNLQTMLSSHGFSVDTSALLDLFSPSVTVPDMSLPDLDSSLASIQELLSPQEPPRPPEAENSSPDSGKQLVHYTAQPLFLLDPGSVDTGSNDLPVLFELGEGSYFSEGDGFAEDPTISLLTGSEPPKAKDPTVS
# Sequence of ELF4 (Q99607 whole entry): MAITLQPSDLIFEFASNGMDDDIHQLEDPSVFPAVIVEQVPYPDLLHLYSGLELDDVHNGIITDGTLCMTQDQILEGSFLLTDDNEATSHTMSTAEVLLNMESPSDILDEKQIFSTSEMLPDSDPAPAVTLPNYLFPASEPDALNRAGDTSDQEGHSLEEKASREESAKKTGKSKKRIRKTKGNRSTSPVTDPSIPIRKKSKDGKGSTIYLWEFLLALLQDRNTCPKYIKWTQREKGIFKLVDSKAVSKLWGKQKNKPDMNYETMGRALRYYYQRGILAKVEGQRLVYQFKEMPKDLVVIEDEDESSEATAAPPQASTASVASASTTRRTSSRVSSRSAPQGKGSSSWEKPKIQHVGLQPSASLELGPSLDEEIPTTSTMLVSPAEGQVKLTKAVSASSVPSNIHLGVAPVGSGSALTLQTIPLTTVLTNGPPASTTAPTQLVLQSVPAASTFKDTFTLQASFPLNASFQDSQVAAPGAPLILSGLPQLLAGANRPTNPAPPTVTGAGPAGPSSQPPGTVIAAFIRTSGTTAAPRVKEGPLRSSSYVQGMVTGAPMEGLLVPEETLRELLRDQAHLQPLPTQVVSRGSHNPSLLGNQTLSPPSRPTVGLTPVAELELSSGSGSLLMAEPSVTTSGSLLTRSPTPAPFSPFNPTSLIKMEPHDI
# Sequence of CRX (O43186 whole entry): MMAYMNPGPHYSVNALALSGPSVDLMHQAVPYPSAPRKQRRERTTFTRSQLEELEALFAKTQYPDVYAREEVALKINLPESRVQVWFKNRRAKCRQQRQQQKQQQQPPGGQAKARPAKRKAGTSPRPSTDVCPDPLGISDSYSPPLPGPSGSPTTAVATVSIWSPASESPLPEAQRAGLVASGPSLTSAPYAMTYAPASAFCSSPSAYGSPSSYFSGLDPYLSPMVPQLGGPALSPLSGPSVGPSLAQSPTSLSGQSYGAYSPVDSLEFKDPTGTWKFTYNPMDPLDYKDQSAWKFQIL
sequence,measurement,setting,value
TGATAA,binding signal,[1],"1.04 fold enrichment (6-mer frequency, TF over GST control)"
same,binding signal,[2],"1.03 fold enrichment (6-mer frequency, TF over GST control)"
same,binding signal,[3],"1 fold enrichment (6-mer frequency, TF over GST control)"
same,binding signal,[4],"1.07 fold enrichment (6-mer frequency, TF over GST control)"
same,binding signal,[5],"1.05 fold enrichment (6-mer frequency, TF over GST control)"
same,binding signal,[6],"1.05 fold enrichment (6-mer frequency, TF over GST control)"
same,binding signal,[7],"1.09 fold enrichment (6-mer frequency, TF over GST control)"
same,binding signal,[8],"1.2 fold enrichment (6-mer frequency, TF over GST control)"
same,binding signal,[9],"1.04 fold enrichment (6-mer frequency, TF over GST control)"
same,binding signal,[10],"1.07 fold enrichment (6-mer frequency, TF over GST control)"
same,binding signal,[11],"1.06 fold enrichment (6-mer frequency, TF over GST control)"
same,binding signal,[12],"1.02 fold enrichment (6-mer frequency, TF over GST control)"
same,binding signal,[13],"1.52 fold enrichment (6-mer frequency, TF over GST control)"
same,binding signal,[14],"1.07 fold enrichment (6-mer frequency, TF over GST control)"
same,binding signal,[15],"1.06 fold enrichment (6-mer frequency, TF over GST control)"
same,binding signal,[16],"1.01 fold enrichment (6-mer frequency, TF over GST control)"
same,binding signal,[17],"1.08 fold enrichment (6-mer frequency, TF over GST control)"
same,binding signal,[18],"1.02 fold enrichment (6-mer frequency, TF over GST control)"
same,binding signal,[19],"1.05 fold enrichment (6-mer frequency, TF over GST control)"
